According to PubChem BioAssay (NCI):
Compounds without any hit were thinned out: in the full panel of roughly 83,000, 20% have a hit.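 A percent growth of 40 corresponds to 60% growth inhibition; 0 means no net growth; -100 means all cells died. Active threshold: below 10.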 Active and inactive are the calls of the source.

Key:
Assay in all cases: NCI-60 one-dose screen, 48 h (100 = growth as untreated, 0 = no growth, -100 = all killed)
Settings in all cases: 10 µM unless noted
[1] = test system: RPMI-8226 leukemia
[2] = test system: OVCAR-5 ovarian
[3] = test system: OVCAR-4 ovarian
[4] = test system: SK-OV-3 ovarian
[5] = test system: IGROV1 ovarian
[6] = test system: OVCAR-3 ovarian
[7] = test system: HS 578T breast
[8] = test system: NCI/ADR-RES ovarian
[9] = test system: T-47D breast
[10] = test system: BT-549 breast
[11] = test system: MDA-MB-435 melanoma
[12] = test system: SW-620 colon
[13] = test system: MCF7 breast
[14] = test system: HCT-116 colon
[15] = test system: HCC-2998 colon
[16] = test system: KM12 colon
[17] = test system: OVCAR-8 ovarian

Measured: growth

O=C(NC(Cc1ccccc1)C(=O)CCl)OCc1ccccc1 (stereo not drawn)
inactive: [2] 92.3% | [3] 62.7% | [4] 87.8% | [5] 87.7% | [6] 76% | [7] 99.5% | [8] 75.1% | [9] 70.7% | [10] 41.4% | [11] 16.1% | [12] 48.4% | [13] 29% | [14] 45.9% | [15] 97.1% | [16] 89.1%
active: [1] 9.51%

COc1ccc(-c2c(C)noc2-c2ccc(O)cc2O)cc1
inactive: [1] 50.7% | [17] 99.9% | [3] 76.4% | [4] 94.1% | [5] 87% | [6] 80.5% | [7] 106% | [8] 94.6% | [9] 86.9% | [10] 112% | [11] 87.1% | [12] 69.5% | [13] 67.6% | [14] 77.9% | [15] 111% | [16] 64.4%

CC(=O)C1=C(O)C=C2Oc3c(C(=O)/C=C/c4ccccc4)c(O)c(C)c(O)c3[C@]2(C)C1=O
inactive: [1] 34.9% | [17] 14% | [2] 78.7% | [4] 40.9% | [5] 37.1% | [6] 27.5% | [7] 50% | [8] 16.9% | [9] 47.1% | [10] 49.6% | [11] 46.3% | [12] 49.9% | [13] 44.1% | [14] 30.9% | [15] 32.6% | [16] 33.6%

CN(C)C(=O)c1cc2cnc(Nc3ccc(-c4csc5c(=O)cc(N6CCNCC6)oc45)cc3)nc2n1C1CCCC1
inactive: [17] 20.7% | [2] 22.9% | [4] 32.2% | [5] 15.6% | [6] 20.6% | [7] 11.4% | [8] 77.5% | [9] 52.1% | [10] 46.2% | [11] 38.2% | [16] 13.8%
active: [1] -22.9% | [12] 0.864% | [13] 3.93% | [14] 4.23% | [15] -0.6%

O=C1C=CC(Nc2ccccc2[N+](=O)[O-])C1Nc1ccccc1[N+](=O)[O-] (stereo not drawn)
active: [1] -17.4% | [3] 3.47% | [6] -81.3% | [8] -26.8% | [10] -58.7% | [11] 8.78% | [12] -71.6% | [13] -77.3% | [14] -89.5% | [15] 6.76%
inactive: [17] 31% | [4] 109% | [5] 86% | [7] 32% | [16] 58.3%

COc1cc(-c2c3c(nc4c2c(C)nn4-c2ccccc2)-c2ccccc2C(=O)C3=O)cc(OC)c1OC
active: [6] -29.4% | [11] -0.815%
inactive: [1] 55.2% | [17] 80.1% | [2] 103% | [4] 104% | [5] 94.9% | [7] 111% | [8] 79.7% | [9] 72.4% | [10] 68.4% | [12] 86.2% | [13] 57.7% | [14] 51.5% | [15] 71.1% | [16] 80.8%

CCN(CC)CCCC(C)N/C(=C1\C(=O)NC(=O)\C1=C(/NC(C)CCCN(CC)CC)c1cccc(OC)c1)c1cccc(OC)c1 (stereo not drawn)
active: [1] -35.7% | [2] 1.93% | [3] -23.3% | [5] -18.5% | [6] -11.3% | [8] 2.36% | [10] 2.98% | [11] -81.6% | [12] 0.116% | [13] 0.0378% | [14] 2.62% | [16] 1.06%
inactive: [4] 11.8% | [7] 38.4% | [9] 48.6%

CCOC(=O)C12CCCC1=CC(=O)CC2 (stereo not drawn)
inactive: [1] 98.5% | [17] 96.5% | [3] 112% | [4] 102% | [5] 103% | [6] 116% | [7] 98.2% | [8] 104% | [10] 110% | [11] 112% | [12] 109% | [13] 101% | [14] 105% | [15] 105% | [16] 106%

COc1ccc(-c2csc(NC(=O)CN3CCN(c4cc5c(cc4F)c(=O)c(C(=O)O)cn5C4CC4)CC3)n2)cc1
inactive: [3] 40.8% | [5] 38.5% | [6] 12.7% | [7] 16.5% | [8] 60.7% | [9] 16.6% | [11] 14.4% | [12] 16% | [13] 12.8% | [16] 15.3%
active: [1] -9.43% | [17] 9.73% | [4] -4.37% | [10] 9.62% | [14] 9.62%

O=C(CO[N+](=O)[O-])Nc1ccc(C(=O)/C=C/c2ccc(Cl)cc2)cc1
active: [1] -14.2% | [5] -26% | [6] 0.332% | [11] -2.76% | [12] -61.8% | [13] 1.64% | [14] -49.2% | [15] -61.3% | [16] -60.6%
inactive: [17] 27.2% | [3] 76.1% | [4] 89.3% | [7] 89.7% | [8] 29.9% | [9] 55.5% | [10] 18.9%

CN[C@@]12CC3(C=CC(=O)C=C3)O[C@]1(Cc1ccc(OC)cc1)N(C)C(=O)N2
inactive: [1] 17.2% | [3] 60.9% | [4] 108% | [5] 55.3% | [6] 17.3% | [7] 106% | [8] 61.7% | [9] 47.8% | [10] 44.3% | [11] 31.4% | [12] 24.6% | [13] 16.4% | [15] 100% | [16] 98.2%
active: [17] 6.34% | [14] 4.01%

C=CCSc1nnc(-c2ccc(C(C)(C)C)cc2)n1-c1cccc(C(F)(F)F)c1
inactive: [1] 17.4% | [17] 32.1% | [2] 77.3% | [3] 44.4% | [4] 61.5% | [5] 54.5% | [6] 40.9% | [7] 45.5% | [8] 22.9% | [10] 19.3% | [11] 52.5% | [12] 46.2% | [13] 12.1% | [14] 13.3% | [15] 51.1% | [16] 27.1%

O=C(/C=C\c1ccc2ccccc2n1)c1cc(Cl)ccc1O
inactive: [17] 63.6% | [2] 81.3% | [3] 73.6% | [4] 111% | [5] 86.1% | [6] 43.5% | [7] 95.1% | [8] 60.4% | [9] 28.3% | [10] 71.5% | [11] 51.8% | [12] 29% | [13] 27.9% | [14] 48.6% | [15] 84.4% | [16] 74.2%

COc1ccc(-c2cc(-c3cccnc3)nc3sc4c(=O)n(-c5ccc(C)cc5)nnc4c23)cc1OC
inactive: [1] 99.7% | [17] 105% | [2] 90% | [4] 95% | [5] 99.6% | [6] 107% | [7] 93.9% | [8] 102% | [9] 99.3% | [10] 103% | [11] 99.3% | [12] 94.4% | [13] 99.7% | [14] 95% | [15] 109% | [16] 103%

COc1nc2c(cc1S(=O)(=O)c1ccccc1)CCc1c-2cnn1-c1ccc(Cl)cc1
inactive: [1] 93.3% | [17] 104% | [2] 85.5% | [4] 95.5% | [5] 100% | [6] 111% | [7] 82% | [8] 89.9% | [9] 83.2% | [10] 109% | [11] 90.8% | [12] 93.1% | [13] 95.2% | [14] 88.1% | [15] 92.9% | [16] 109%

COc1ccc(-c2nn(-c3ccccc3)cc2/C=C2\SC(=O)NC2=O)cc1
inactive: [1] 78.7% | [17] 101% | [3] 89.5% | [4] 93.3% | [5] 103% | [6] 110% | [7] 106% | [8] 106% | [9] 85.9% | [10] 101% | [11] 108% | [12] 107% | [13] 85.2% | [14] 95.1% | [15] 109% | [16] 98.1%

COc1c(Cl)cc(Cl)cc1Cl
inactive: [1] 118% | [17] 112% | [2] 121% | [4] 107% | [5] 97.4% | [6] 109% | [7] 87.8% | [8] 112% | [9] 104% | [10] 120% | [11] 115% | [12] 91.8% | [13] 111% | [14] 109% | [15] 118% | [16] 109%
